# Measured values taken from the supplement of paper PMC10338343.
# ± gives the standard deviation.
# Legend:
# [1] = test system: MILI (PIWIL2) piRISC loaded with L1MC piRNA (26 nt); assay: pre-steady-state target cleavage rate (min^-1); guide: L1MC piRNA 5'p-UAACUAAAUACUAUGCAAGCUGUAGG; higher = faster piRNA-guided slicing of the target;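 note: 1 nM active piRISC with 0.1 nM target library at 33 °C single turnover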
# Outline: (§1)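 Active affinity-purified piRISC carrying one synthetic guide (1 nM) was mixed with a transcribed, DNA-blocked target RNA library […] in HEPES–potassium acetate buffer at 33 °C for 0–8 or 0–960 min, with or without 500 nM GTSF1 partner protein. Uncleaved targets were then sequenced and normalised to depth and to weakly complementary targets. Three trials were pooled, and k3 was capped at 0.0001 min^-1. A burst-and-steady-state fit was applied to obtain the pre-steady-state cleavage rate.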
# [2] = test system: EfPiwi piRISC loaded with L1MC piRNA (26 nt); assay: pre-steady-state target cleavage rate (min^-1); auxiliary factor: 500 nM Ephydatia muelleri Gtsf1; guide: L1MC piRNA 5'p-UAACUAAAUACUAUGCAAGCUGUAGG; MIWI and MILI are mouse PIWI proteins and EfPiwi is from a freshwater sponge; tags in brackets are library labels; higher = faster piRNA-guided slicing of the target
# Outline: as §1
# [3] = auxiliary factor: 500 nM mouse GTSF1
Sequence,"pre-steady-state target cleavage rate [1, 3]",pre-steady-state target cleavage rate [2],pre-steady-state target cleavage rate ([1]; auxiliary factor: none (no GTSF1))
UCCUGCUACAGCUUGCAUAGAAAUUAGUUA,0.059 ± 0.015,0.0026 ± 0.0021,
UCCUGGAACUGCUUGCAUAGUAUUUAGAAA,0.103 ± 0.019,0.00485 ± 0.0026,
UCCUGCUACAGCUUGCAUAGUAUAUUGUUA,0.187 ± 0.036,0.00351 ± 0.0021,
UCCUGCUACACCUUGCAUAGUAUUUACUUA,0.102 ± 0.034,0.00306 ± 0.003,
UCCUCCUACAGCUUGCAAAGAAUUUAGUUA,0.0165 ± 0.0051,0.0033 ± 0.0027,
UCCUGCUACAGCUUGCUUAGUAUUAAGUUA,0.179 ± 0.026,0.00988 ± 0.0037,
UCCUGCUACAGCUUGCAUAGUAUAAUCAAA,0.0335 ± 0.013,0.00391 ± 0.0037,
UCCUGGAUGAGCUUGCAUAGAAUUUAGUAA,0.0264 ± 0.011,0.00272 ± 0.0027,
UCCUGCUACAGCUUGCAUAGUAAUUACUUA,0.057 ± 0.017,0.0026 ± 0.0026,
UCCUCCUACACCUUGCAUAGUAUUUUGUUA,0.101 ± 0.026,0.00451 ± 0.0027,
UCCUGGAACUGCUUCCAUAGUAUUUAGUUA,0.074 ± 0.022,0.00266 ± 0.0013,
UCCUGGUUGAGCUUGCAUAGUAUUUUCAAA,0.0103 ± 0.006,0.00218 ± 0.0021,
UCCUGGAUGUCCUUGCAUAGUAUUUGAGUUA,0.169 ± 0.043,0.00517 ± 0.0037,
UCCUGGUACAGCUUGCAUUGUAUUUAGAAA,0.0202 ± 0.0075,0.00329 ± 0.0019,
UCCUGCUUCAGCUUGCAUAGAAUUUAGUUA,0.0587 ± 0.011,0.00544 ± 0.0015,
UCCUCCUACAGCUUGGUUAGUAUUUAGAAA,0.081 ± 0.016,0.00231 ± 0.0022,
UCCUGGAACAGCUUGCCAUAGUAUUUAGUUA,0.163 ± 0.018,0.0042 ± 0.0019,
UCCUCCUACAGCUUGCAUAGGUAUUUAGUUA,,0.0036 ± 0.0026,0.00373 ± 0.0024
UCCUGGAUGAGCAUGCAUAGUAUUUAGAAA,0.121 ± 0.025,0.00289 ± 0.0024,
UCCUGCUACAGCUUGCAAAGUAUAUAGUUA,0.0886 ± 0.016,0.00379 ± 0.0026,
UCCUCCAUCAGCUUGCAUAGUAUUUUCAAA,0.0846 ± 0.02,0.00384 ± 0.0024,
UCCUGGAAGUGCUUGCAUAGUAUUUAGUAA,0.136 ± 0.022,0.00343 ± 0.0027,
UCCUCCUAGAGCUUCCAUAGUAUUUAGUUA,0.0812 ± 0.025,0.00302 ± 0.0014,
UCCUGCUACAGCUUGCAUAGUAUAAUGUUA,0.166 ± 0.022,0.00304 ± 0.002,
UCCUGGAUGUCCUUGCAUAGUAUUUAGAUUA,0.101 ± 0.022,0.00316 ± 0.003,
UCCUCCUACAGCUUGCAUAGUAUUUAGUCUA,0.154 ± 0.041,0.00459 ± 0.0018,
UCCUGGAACAGCUUGCAUAGUAAUUAGAAA,0.0609 ± 0.018,0.00338 ± 0.0026,
UCCUGCUACAGCUUGCAUAGUAUUAUCUUA,0.16 ± 0.035,0.00653 ± 0.0042,

Sequence,"pre-steady-state target cleavage rate [1, 3]",pre-steady-state target cleavage rate [2],pre-steady-state target cleavage rate ([1]; auxiliary factor: none (no GTSF1))
UCCUGCUACAGGUUGCAUAGUAUUUUCAAA,0.0101 ± 0.0054,0.00243 ± 0.0019,
UCCUGCUACAGCUUGCAUAGUAUUUAGAAA,0.157 ± 0.032,0.00439 ± 0.0012,
UCCUGGAACAGCUUGCAUAGUAUAAAGAAA,0.0192 ± 0.0088,0.00217 ± 0.0021,
UCCUGCUACAGCUUCCAUAGUAUUUAGUUA,0.0846 ± 0.028,0.00342 ± 0.0012,
UCCUGGAUCAGCUUGCAUACUAUUUAGUAA,0.0386 ± 0.0077,0.00398 ± 0.0023,
UCCUCCUACAGCUUGGAUAGUAUUUAGAUA,0.139 ± 0.019,0.00474 ± 0.0018,
UCCUCCUACAGCUUGCAUAGUUUUUUCAAA,0.0513 ± 0.014,0.00481 ± 0.0034,
UCCUCCUACAGCUUGCAUAGUAUUAAGUAA,0.17 ± 0.037,0.00642 ± 0.0035,
UCCUGGUACAGCUUGCAUAGUAAUUUGUUA,0.18 ± 0.05,0.00282 ± 0.0025,
UCCUGGAUCAGCUUGCAUAGUAUUUAGUCUA,0.0918 ± 0.025,0.00289 ± 0.0027,
UCCUGGAUGUCCUUGCAUAGUAUUUAGUCUA,0.0325 ± 0.01,0.00301 ± 0.0024,
UCCUGCUACAGCUUGCAUAGUAUUUACAAA,0.153 ± 0.039,0.00255 ± 0.0022,
UCCUGGAACAGCAUGCAUAGUAUUUAGAUA,0.188 ± 0.022,0.00441 ± 0.0022,
UCCUCCUACACCUUGCAUAGAAUUUAGUUA,0.0594 ± 0.019,0.0018 ± 0.0016,
UCCUCCUACAGCUUGCAUAGUAUUAAGAUA,0.125 ± 0.032,0.00411 ± 0.0022,
UCCUGCUACAGCUUGGAUAGUAUUUAGAUA,0.0476 ± 0.016,0.00339 ± 0.001,
UCCUGGAUGAGCUUGCAUAGUAUUUAUUA,0.0142 ± 0.0067,0.00268 ± 0.0022,
UCCUGGAUCAGCUUCCAUAGUAUUUAGAAA,,0.00474 ± 0.0027,
UCCUGCUACAGCUUGCAUAGUUUUAGUUA,0.0113 ± 0.0045,0.00248 ± 0.0013,
UCCUGCAUCAGCUUGCAUAGUAUUUAGAAA,0.127 ± 0.022,0.00393 ± 0.0017,
UCCUGGAACAGCUUGCAUAGUUUUUAGAAA,0.0191 ± 0.007,0.00413 ± 0.0021,
UCCUGCUUCAGCUUGCAUAGUAUUUUCAAA,0.0882 ± 0.022,0.00362 ± 0.0023,
UCCUGGAUGUCCUUGCAUAGUAUGUAGUUA,0.107 ± 0.022,0.00374 ± 0.0037,
UCCUGCUUGUGCUUGCAUAGUAUUUAGUAA,0.0582 ± 0.015,0.00475 ± 0.0026,
UCCUCCUACUGCUUGCAUAGUAUUUAGAAA,0.0658 ± 0.017,0.00462 ± 0.0021,
UCCUGGAUGUCCUUGCAUAGUAUUUAGGUUA,0.0768 ± 0.019,0.00393 ± 0.0033,
UCCUGCUACAGCUUGCAUAGUAAAAAGUUA,0.214 ± 0.036,0.00305 ± 0.0016,
